# In PubChem BioAssay (NCATS):
# Results filed as inconclusive are left out. Entries that show only a call come without a potency. Active and inactive are the calls of the source. The call rests on the fitted dose curve; in most records, active means well fitted cell-killing curve with a large enough effect; inconclusive means small, poorly fitted or top-dose-only effect, or effect the other way; inactive means flat fitted curve, though single readings scatter.
# Test system: C33A
# Assay: Primary qHTS to identify gynecologic anti-cancer compounds using libraries of approved drugs and bioactive compounds (AID 1345084); further: nearly all actives have a fitted effect of over 55% in size
# Settings: Gynecologic cancer cell panel viability, ATPlite luminescence, 48 h; series mostly up to 57.5 µM
# How it was run: (§1)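 Cell viability after 48 h drug treatment, ATPlite luminescence readout; five doses.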
row,SMILES,Potency
1,NCCCC(N)(C(=O)O)C(F)F (configuration not stated),inactive
2,COc1c(Cl)cc2c([nH]c3cnccc32)c1NC(=O)c1cccnc1C,inactive
3,CCCc1nn(C)c2c(=O)[nH]c(-c3cc(S(=O)(=O)N4CCN(C)CC4)ccc3OCC)nc12,inactive
4,CN(C)c1ccc(C2Nc3ccc4ccccc4c3C3=C2C(=O)CC(C)(C)C3)cc1Br (configuration not stated),inactive
5,Cc1ccc(N(CC2=NCCN2)c2cccc(O)c2)cc1,inactive
6,Nc1ccc(S(=O)(=O)Nc2ccnn2-c2ccccc2)cc1,inactive
7,c1ccc([C@H]2CN3CCSC3=N2)cc1,inactive
8,Cc1cn[nH]c1,inactive
9,NC(=O)c1cnccn1,inactive
10,Cn1cc(-c2ccc3nnc(C(F)(F)c4ccc5ncccc5c4)n3n2)cn1,inactive
11,COc1ccc2nc(S(=O)Cc3ncc(C)c(OC)c3C)[nH]c2c1 (configuration not stated),inactive
12,OC(CN1CCC(Cc2ccc(F)cc2)CC1)c1ccc(Cl)cc1 (configuration not stated),inactive
13,CC[C@@H](C)[C@H](NC(=O)[C@H](CC1CCCCC1)NC(=O)c1ccno1)C(=O)N1CCC2(CCc3ccccc32)CC1,inactive
14,NNCCc1ccccc1,inactive
15,Cc1ccccc1C(OCCN(C)C)c1ccccc1 (configuration not stated),inactive
16,CCC(C)n1ncn(-c2ccc(N3CCN(c4ccc(OC[C@H]5CO[C@](Cn6cncn6)(c6ccc(Cl)cc6Cl)O5)cc4)CC3)cc2)c1=O (some centres not stated),inactive
17,CC(C)OC(=O)C1=CN(C(=O)c2ccc(F)c(F)c2)CC(C)(C)c2c1[nH]c1ccccc21,inactive
18,OCCn1cc(-c2cnc3nnn(Cc4ccc5ncccc5c4)c3n2)cn1,inactive

# Test system: CAOV3
# Assay: as above
# Settings: Gynecologic cancer cell panel viability, ATPlite luminescence, 48 h; series mostly up to 57.5 µM
# How it was run: as §1
row,SMILES,Potency
1,NCCCC(N)(C(=O)O)C(F)F (configuration not stated),inactive
2,COc1c(Cl)cc2c([nH]c3cnccc32)c1NC(=O)c1cccnc1C,inactive
3,CCCc1nn(C)c2c(=O)[nH]c(-c3cc(S(=O)(=O)N4CCN(C)CC4)ccc3OCC)nc12,inactive
4,CN(C)c1ccc(C2Nc3ccc4ccccc4c3C3=C2C(=O)CC(C)(C)C3)cc1Br (configuration not stated),inactive
5,Cc1ccc(N(CC2=NCCN2)c2cccc(O)c2)cc1,inactive
6,Nc1ccc(S(=O)(=O)Nc2ccnn2-c2ccccc2)cc1,inactive
7,c1ccc([C@H]2CN3CCSC3=N2)cc1,inactive
8,Cc1cn[nH]c1,inactive
9,NC(=O)c1cnccn1,inactive
10,Cn1cc(-c2ccc3nnc(C(F)(F)c4ccc5ncccc5c4)n3n2)cn1,inactive
11,COc1ccc2nc(S(=O)Cc3ncc(C)c(OC)c3C)[nH]c2c1 (configuration not stated),inactive
12,OC(CN1CCC(Cc2ccc(F)cc2)CC1)c1ccc(Cl)cc1 (configuration not stated),inactive
13,CC[C@@H](C)[C@H](NC(=O)[C@H](CC1CCCCC1)NC(=O)c1ccno1)C(=O)N1CCC2(CCc3ccccc32)CC1,inactive
14,NNCCc1ccccc1,inactive
15,Cc1ccccc1C(OCCN(C)C)c1ccccc1 (configuration not stated),inactive
16,CCC(C)n1ncn(-c2ccc(N3CCN(c4ccc(OC[C@H]5CO[C@](Cn6cncn6)(c6ccc(Cl)cc6Cl)O5)cc4)CC3)cc2)c1=O (some centres not stated),inactive
17,CC(C)OC(=O)C1=CN(C(=O)c2ccc(F)c(F)c2)CC(C)(C)c2c1[nH]c1ccccc21,inactive
18,OCCn1cc(-c2cnc3nnn(Cc4ccc5ncccc5c4)c3n2)cn1,inactive

# Test system: CASKI
# Assay: as above
# Settings: Gynecologic cancer cell panel viability, ATPlite luminescence, 48 h; series mostly up to 57.5 µM
# How it was run: as §1
row,SMILES,Potency
1,NCCCC(N)(C(=O)O)C(F)F (configuration not stated),inactive
2,COc1c(Cl)cc2c([nH]c3cnccc32)c1NC(=O)c1cccnc1C,inactive
3,CCCc1nn(C)c2c(=O)[nH]c(-c3cc(S(=O)(=O)N4CCN(C)CC4)ccc3OCC)nc12,inactive
4,CN(C)c1ccc(C2Nc3ccc4ccccc4c3C3=C2C(=O)CC(C)(C)C3)cc1Br (configuration not stated),inactive
5,Cc1ccc(N(CC2=NCCN2)c2cccc(O)c2)cc1,inactive
6,Nc1ccc(S(=O)(=O)Nc2ccnn2-c2ccccc2)cc1,inactive
7,c1ccc([C@H]2CN3CCSC3=N2)cc1,inactive
8,Cc1cn[nH]c1,inactive
9,NC(=O)c1cnccn1,inactive
10,Cn1cc(-c2ccc3nnc(C(F)(F)c4ccc5ncccc5c4)n3n2)cn1,inactive
11,COc1ccc2nc(S(=O)Cc3ncc(C)c(OC)c3C)[nH]c2c1 (configuration not stated),inactive
12,OC(CN1CCC(Cc2ccc(F)cc2)CC1)c1ccc(Cl)cc1 (configuration not stated),inactive
13,CC[C@@H](C)[C@H](NC(=O)[C@H](CC1CCCCC1)NC(=O)c1ccno1)C(=O)N1CCC2(CCc3ccccc32)CC1,inactive
14,NNCCc1ccccc1,inactive
15,Cc1ccccc1C(OCCN(C)C)c1ccccc1 (configuration not stated),inactive
16,CCC(C)n1ncn(-c2ccc(N3CCN(c4ccc(OC[C@H]5CO[C@](Cn6cncn6)(c6ccc(Cl)cc6Cl)O5)cc4)CC3)cc2)c1=O (some centres not stated),inactive
17,CC(C)OC(=O)C1=CN(C(=O)c2ccc(F)c(F)c2)CC(C)(C)c2c1[nH]c1ccccc21,inactive
18,OCCn1cc(-c2cnc3nnn(Cc4ccc5ncccc5c4)c3n2)cn1,inactive

# Test system: Es-2
# Assay: as above
# Settings: Gynecologic cancer cell panel viability, ATPlite luminescence, 48 h; series mostly up to 57.5 µM
# How it was run: as §1
row,SMILES,Potency
1,NCCCC(N)(C(=O)O)C(F)F (configuration not stated),inactive
2,COc1c(Cl)cc2c([nH]c3cnccc32)c1NC(=O)c1cccnc1C,inactive
3,CCCc1nn(C)c2c(=O)[nH]c(-c3cc(S(=O)(=O)N4CCN(C)CC4)ccc3OCC)nc12,inactive
4,CN(C)c1ccc(C2Nc3ccc4ccccc4c3C3=C2C(=O)CC(C)(C)C3)cc1Br (configuration not stated),inactive
5,Cc1ccc(N(CC2=NCCN2)c2cccc(O)c2)cc1,inactive
6,Nc1ccc(S(=O)(=O)Nc2ccnn2-c2ccccc2)cc1,inactive
7,c1ccc([C@H]2CN3CCSC3=N2)cc1,inactive
8,Cc1cn[nH]c1,inactive
9,NC(=O)c1cnccn1,inactive
10,Cn1cc(-c2ccc3nnc(C(F)(F)c4ccc5ncccc5c4)n3n2)cn1,inactive
11,COc1ccc2nc(S(=O)Cc3ncc(C)c(OC)c3C)[nH]c2c1 (configuration not stated),inactive
12,OC(CN1CCC(Cc2ccc(F)cc2)CC1)c1ccc(Cl)cc1 (configuration not stated),inactive
13,CC[C@@H](C)[C@H](NC(=O)[C@H](CC1CCCCC1)NC(=O)c1ccno1)C(=O)N1CCC2(CCc3ccccc32)CC1,inactive
14,NNCCc1ccccc1,inactive
15,Cc1ccccc1C(OCCN(C)C)c1ccccc1 (configuration not stated),inactive
16,CCC(C)n1ncn(-c2ccc(N3CCN(c4ccc(OC[C@H]5CO[C@](Cn6cncn6)(c6ccc(Cl)cc6Cl)O5)cc4)CC3)cc2)c1=O (some centres not stated),inactive
17,CC(C)OC(=O)C1=CN(C(=O)c2ccc(F)c(F)c2)CC(C)(C)c2c1[nH]c1ccccc21,inactive
18,OCCn1cc(-c2cnc3nnn(Cc4ccc5ncccc5c4)c3n2)cn1,inactive
